The campaign covered roughly 310,000 compounds. About 2,200 (0.71%) showed an effect of 50% or more. The effect is printed as a negative number. What follows is part of a selection rich in strong results, with near analogues and random picks from the rest.
What follows are compounds tested against human ether-à-go-go-related gene (hERG) potassium channel (human, UniProt Q12809) (assay: primary screen, population patch clamp on CHO cells stably expressing hERG; higher = less effect of the substance).
Sequence of human ether-à-go-go-related gene (hERG) potassium channel (Q12809 whole entry, looked up): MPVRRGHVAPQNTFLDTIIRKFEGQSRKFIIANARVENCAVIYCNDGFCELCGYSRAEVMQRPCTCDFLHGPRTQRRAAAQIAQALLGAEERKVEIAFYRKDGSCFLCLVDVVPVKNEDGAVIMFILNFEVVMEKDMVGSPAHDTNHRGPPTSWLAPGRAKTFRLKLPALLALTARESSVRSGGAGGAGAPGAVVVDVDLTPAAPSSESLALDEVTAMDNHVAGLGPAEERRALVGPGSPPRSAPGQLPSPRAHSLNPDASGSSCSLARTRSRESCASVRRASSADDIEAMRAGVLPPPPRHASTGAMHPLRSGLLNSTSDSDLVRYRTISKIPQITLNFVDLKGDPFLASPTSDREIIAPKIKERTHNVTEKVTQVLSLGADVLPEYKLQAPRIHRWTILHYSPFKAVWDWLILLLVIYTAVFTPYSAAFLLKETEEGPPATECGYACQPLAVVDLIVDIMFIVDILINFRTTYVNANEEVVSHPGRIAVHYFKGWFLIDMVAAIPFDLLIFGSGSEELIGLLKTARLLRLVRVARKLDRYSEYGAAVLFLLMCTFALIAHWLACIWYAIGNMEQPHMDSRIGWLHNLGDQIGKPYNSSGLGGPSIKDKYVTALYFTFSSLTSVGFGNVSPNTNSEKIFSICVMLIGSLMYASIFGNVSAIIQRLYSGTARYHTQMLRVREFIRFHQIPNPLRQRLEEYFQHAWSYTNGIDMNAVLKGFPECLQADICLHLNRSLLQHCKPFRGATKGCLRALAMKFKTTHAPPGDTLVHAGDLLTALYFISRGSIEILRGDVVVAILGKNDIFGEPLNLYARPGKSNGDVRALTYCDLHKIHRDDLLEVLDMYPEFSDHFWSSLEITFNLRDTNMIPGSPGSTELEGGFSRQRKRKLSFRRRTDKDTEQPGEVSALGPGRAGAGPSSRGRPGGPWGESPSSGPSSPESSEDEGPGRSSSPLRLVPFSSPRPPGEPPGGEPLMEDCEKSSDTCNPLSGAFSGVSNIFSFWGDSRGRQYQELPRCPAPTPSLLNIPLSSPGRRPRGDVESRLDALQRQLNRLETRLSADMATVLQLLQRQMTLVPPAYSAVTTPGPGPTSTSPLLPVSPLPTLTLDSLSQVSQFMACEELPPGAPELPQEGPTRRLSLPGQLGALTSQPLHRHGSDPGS

SMILES	hERG current change (%, negative = inhibition) at 1uM [%]
Cc1ccc(N2CCN(CCCCN3C(=O)C4CCCN4C3=O)CC2)cc1.Cl (stereo not drawn)	-3.91
N/C(=N\OC(=O)CCC1CCCCC1)c1cccc([N+](=O)[O-])c1	3.64
COc1ccc(CN2[C@@H](CC(C)=O)c3ccc(/C=C/C(C)=O)cc3S2(=O)=O)cc1	-0.639
c1ccc(CN2CCN(Cc3c[nH]c4ccccc34)CC2)cc1	15.3
Cc1ccc(CN2C3CCCC2CC(NC(=S)NCc2ccccc2)C3)cc1 (stereo not drawn)	-54.4
CC(=O)c1c(C)nn(CCC(=O)O)c1C	12.2
Cc1ccc(N2CC(C(=O)Oc3cccc(N4C(=O)CCC4=O)c3)CC2=O)cc1 (stereo not drawn)	-8.29
Cc1ccc(Cl)cc1NS(=O)(=O)Cc1ccccc1	14.1
CCNCCC(CCC(C)C)c1ccc2c(c1)OCO2 (stereo not drawn)	-64.3
CS(=O)(=O)n1nc(NCc2cccs2)nc1NCc1cccs1	10.5
Cn1c(SCC(=O)NCC2CCCO2)ncc(C(=O)Nc2ccc(F)cc2)c1=O (stereo not drawn)	5.38
CCOC(=O)CSc1nc2c(c(=O)[nH]c(=O)n2C)n1C/C=C(/C)Cl	-7.88
CC(C)OCCCn1c(=N)c(C(N)=S)cc2c(=O)n3ccccc3nc21	-74.5
O=C(OCC(=O)N1CCCC1=O)c1ccc(F)c(S(=O)(=O)N2CCOCC2)c1	-4.67
COc1ccc(NS(=O)(=O)c2ccc(/C=C/C(=O)O)cc2)cc1S(=O)(=O)N1CCOCC1	10.7
C=CCN1C(=O)NC(=O)C(CCc2ccncc2)(CCc2ccncc2)C1=O	-12.3
COc1ccc(C(=O)NC2CCCc3ccccc32)cc1OC1CCN(C(C)=O)CC1 (stereo not drawn)	3.31
COc1ccc(CN2CCC(CO)(Cc3ccccc3)CC2)cc1Cn1cccn1	-55.9
COc1cccc(CN2C(=O)[C@H]3Cc4c([nH]c5ccccc45)C(C)(C)N3C2=O)c1	15.2

SMILES	hERG current change (%, negative = inhibition) at 1uM [%]
Cn1c(CCN2CCN(c3ccccn3)CC2)nc2cc(NC(=O)COc3ccc([N+](=O)[O-])cc3)ccc21	9.63
Cc1ccc(SC[C@H](c2ccccc2)N2CCN(CCc3ccccc3)CCC2=O)cc1	-10.2
COc1ccc(/C=N/Nc2ccc(C(F)(F)F)cc2[N+](=O)[O-])cc1O	3.36
O=C1C2C3C=CC(C3)C2C(=O)N1CCN1CCN(S(=O)(=O)/C=C/c2ccccc2)CC1 (stereo not drawn)	11
Cc1ccc(OCC(=O)N2CCc3ccccc32)cc1	10.7
CCOC(=O)Cn1nnnc1C(CC)N(Cc1ccccc1)Cc1cc2cc(C)ccc2[nH]c1=O (stereo not drawn)	-2.05
Cc1ccc(N2C(=O)CC(NCc3ccc4c(c3)OCO4)C2=O)cc1Cl (stereo not drawn)	-12.2
CCC(=O)c1ccc(OCC(O)Cn2nc(C)c(C(C)=O)c2C)cc1 (stereo not drawn)	4.75
O=C(c1ccco1)N1CCN(Cc2cc(=O)c(OCc3ccc([N+](=O)[O-])cc3)co2)CC1	-29.4
O=C(O)c1ccc(N/N=C/c2ccncc2)cc1	10
O=C(N/N=C/c1cc([N+](=O)[O-])cc([N+](=O)[O-])c1O)C(O)(c1ccccc1)c1ccccc1	0.978
COc1ccc(NC(=S)N2CCN(C(=O)c3ccco3)CC2)c(OC)c1	8.24
O=C(Nc1ccccc1)c1nccn1Cc1ccc(F)cc1	11.3
Cc1cccc(NC(=O)c2cc(NC(=O)c3ccccc3)ccc2N2CCCCC2)c1	3.79
CCCCCCCN1C2=NCCCN2c2ccccc21.Cl	-21.6
O=C(CSc1nnc(-c2ccccc2Br)o1)Nc1nncs1	-63.5
Cc1ccccc1CN1C2=NCCN2c2ccccc21.Cl	-13.7
Brc1ccccc1OCCCN1CCCCCC1.O=C(O)C(=O)O	-59.2
Cc1cc(C)cc(NC(=S)NC2CC3CCCC(C2)N3CC(C)C)c1 (stereo not drawn)	11.3

SMILES	hERG current change (%, negative = inhibition) at 1uM [%]
CCN(CC)S(=O)(=O)c1ccc(C(=O)Nc2c3c(nn2C(C)(C)C)CS(=O)(=O)C3)cc1	5.04
CCOc1ccc(NC(=O)CN2CCN(C3c4ccccc4-c4ccccc43)CC2)cc1	-25.5
CCC(=O)Nc1ccc2oc(-c3ccccc3Br)nc2c1	9.07
COc1ccc(CN2CCN(Cc3ccc(C(F)(F)F)cc3)CC2)c(OC)c1.O=C(O)C(=O)O	-66.6
Br.CCn1c2c(c(=N)c3c1CCC3)CCC2	6.51
COc1ccc(C(=O)NC2CC2)cc1OC1CCN(Cc2cc(C)c(C)cc2C)CC1	-74.1
Cc1ccc2nc3c(cc(C(=O)NCc4ccco4)c(=N)n3Cc3ccco3)c(=O)n2c1	-86.5
CCOC(=O)c1c(NC(=O)C2C3C=CC(C3)C2C(=O)O)sc2c1CC(C)(C)OC2 (stereo not drawn)	2.99
CCOC(=O)Cn1cnc2c(nnn2-c2cccc(OC)c2)c1=O	17
COc1ccc(C)cc1S(=O)(=O)N(CC(=O)N1CCCC1)c1ccc(C)cc1	-25.1
COc1cc(S(=O)(=O)Nc2ncn[nH]2)ccc1Cl	13.5
C/C(=N/O)c1ccc2c(c1)OCCOCCOc1cc(/C(C)=N/O)ccc1OCCOCCO2	-79.7
C=CCNc1nc(C(=O)OCC(=O)Nc2cc(S(C)(=O)=O)ccc2Cl)cs1	4.15
CCOC(=O)C1CCN(S(=O)(=O)c2cc3c(cc2C)NC(=O)CO3)CC1	-13.1
CCn1ncc(NC(=S)NCCc2ccccc2)c1C(N)=O	2.4
O=C(c1ccco1)N1CCN(c2ncnc3c2[nH]c2ccc(Cl)cc23)CC1	-70.1
COc1ccc(-n2c(SCC(=O)Nc3nccs3)nnc2-c2ccoc2C)cc1	-79.4
O=C(NC1CC2CCCC(C1)N2S(=O)(=O)c1ccccc1)c1ccccc1 (stereo not drawn)	-9.46
CCOc1ccccc1NC(=O)C(OC(=O)c1ccccc1)c1ccccc1 (stereo not drawn)	32.8
